Measurements reported in PubChem BioAssay (Tox21).
Records with an inconclusive call do not appear. Calls of active or inactive are those of the source. Unless noted, the call rests on the fitted dose curve; in most records, active means well fitted curve in the direction sought with a large enough effect in the repeat runs; inconclusive means weak or mixed curves; inactive means no such curve, though single readings can be large; an effect the other way counts as inactive or inconclusive.

Key:
[1] = qHTS assay to identify small molecule antagonists of the sonic hedgehog signaling (Shh) pathway (AID 1259369; calls by dose curve; further: nearly all actives have a fitted effect of over 45% in size)
Method in brief: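 For antagonist detection, the reporter line received test compounds together with conditioned medium, incubated 24hr at 37 C, 5% CO2, then luminescence was recorded following 30min room-temperature luciferase reagent incubation.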

[2] = qHTS assay to identify small molecule agonists of the estrogen receptor beta (ER-beta) signaling pathway - cell viability counter screen (AID 1259380); further: nearly all actives have a fitted effect of over 30% in size
Method in brief: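 CellTiter-Glo read, 30 min RT, same wells as bla assay; cells ER-beta-UAS-bla HEK293T; 16 hr compound, 37C; medium 2% charcoal-stripped FBS.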

[3] = qHTS assay to identify small molecule antagonists of the estrogen receptor beta (ER-beta) signaling pathway - cell viability counter screen (AID 1259382); further: series mostly up to about 92 µM; nearly all actives have a fitted effect of over 55% in size
Method in brief: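 In this multiplexed counter screen, cells were seeded at 2,000 per well in medium with 2% charcoal-stripped FBS and incubated 6 hr before compound and 1nM final E2 were added. Sixteen hours later, ATP-based luminescence reported viability.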

[4] = qHTS assay to identify small molecule agonists or antagonists of the thyroid stimulating hormone receptor (TSHR) signaling pathway - wild type cell line counter screen (AID 1259384; calls by dose curve)
Method in brief: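 Wild-type Hek293 cells, 800/well, 18 h at 37C, then compound with Ro20-1724 for 30 min RT. cAMP by HTRF (cAMP-d2/anti-cAMP cryptate), 1 h RT, fluorescence read. 15 concentrations, triplicates.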

[5] = biological target: Thyrotropin receptor (Homo sapiens) (UniProt P16473); assay: qHTS assay to identify small molecule antagonists of the thyroid stimulating hormone receptor (TSHR) signaling pathway (AID 1259385; calls by dose curve; further: nearly all actives have a fitted effect of over 20% in size)
Method in brief: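 TSHR-HEK293 cells (800/well) plated 18 h, then compounds with Ro20-1724 and TSH at 1.5 ng/mL final, 30 min at room temperature. cAMP quantified by HTRF (cAMP-d2/anti-cAMP-cryptate, 1 h); 15 concentrations in triplicate.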

[6] = qHTS assay to identify small molecule agonists of the estrogen receptor alpha (ER-alpha) signaling pathway in the presence of an antagonist - cell viability counter screen (AID 1259386);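 further: series mostly up to about 92 µM; cells exposed to compounds for 22 h at 37 °C before the viability read; nearly all actives have a fitted effect of over 30% in size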
Method in brief: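 Viability counter screen using VM7Luc4E2 (full-length ER-alpha, four ERE-luciferase). The cells were treated with compounds alongside ICI-182,780 10.0nM for 22hr, and live-cell protease fluorescence was quantified with CellTiter-Fluor.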

[7] = biological target: Progesterone receptor (Homo sapiens) (UniProt P06401); assay: qHTS assay to identify small molecule agonists of the progesterone receptor (PR) signaling pathway (AID 1346784; calls by dose curve; further: nearly all actives have a fitted effect of over 30% in size; further: potency means the concentration at half of the fitted maximal effect)
Method in brief: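 Seed PR-UAS-bla HEK 293T cells (2% charcoal-stripped FBS), incubate 6 hr at 37C; add compounds in DMSO, 16 hr at 37C; add LiveBLAzer B/G substrate, 2 hr RT; read fluorescence intensity.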

[8] = biological target: Progesterone receptor (Homo sapiens) (UniProt P06401); assay: qHTS assay to identify small molecule antagonists of the progesterone receptor (PR) signaling pathway (AID 1346795; active means well fitted inhibition curve with a large enough effect in the signal ratio in the repeat runs, not every such curve was filed as active; the % refers to the signal ratio)
Method in brief: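 Screening used a GripTite HEK293T line with PR-responsive UAS-beta-lactamase. Cells were challenged with compound in the presence of 1 nM R5020 final for 16 hr at 37C; B/G FRET substrate, 2 hr room temperature, fluorescence.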

[9] = qHTS assay to identify small molecule antagonists of the progesterone receptor (PR) signaling pathway - cell viability counter screen (AID 1346798); further: series mostly up to about 92 µM; nearly all actives have a fitted effect of over 50% in size
Method in brief: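 Measures cytotoxicity in parallel with the PR antagonist reporter read: HEK293T PR-UAS-bla cells get compound and R5020 for 16 hr, and remaining viable cells are quantified by CellTiter-Glo luminescence.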

[10] = qHTS assay to identify small molecule agonists of the progesterone receptor (PR) signaling pathway - cell viability counter screen (AID 1346799; calls by dose curve; further: nearly all actives have a fitted effect of over 45% in size)
Method in brief: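 Using the same plates as the PR reporter screen, HEK293T PR-UAS-bla cells received compounds for 16 hr at 37C and were then lysed with CellTiter-Glo; luminescence was read 30 min later at room temperature.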

[11] = qHTS assay to identify small molecule antagonists of the TGF-beta/Smad signaling pathway - cell viability counter screen (AID 1346824); further: nearly all actives have a fitted effect of over 50% in size
Method in brief: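 SBE-bla HEK 293T cells, incubated overnight, then compound plus 0.25 ng/mL TGF-beta1 (stock added) for 5 hr at 37 C. Viability was read in the same wells by CellTiter-Glo luminescence after 30 min at room temperature.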

[12] = qHTS assay to identify small molecule agonists of the TGF-beta/Smad signaling pathway (AID 1346859; active means well fitted activation curve with a large enough effect in the signal ratio in the repeat runs, not every such curve was filed as active; the % refers to the signal ratio; further: series mostly up to about 77 µM)
Method in brief: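 Beta-lactamase reporter activity downstream of Smad binding elements was measured in stably transfected HEK 293T cells; compounds were incubated for 5 hr, substrate for 2 hr at room temperature.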

[13] = biological target: Thyrotropin-releasing hormone receptor (Homo sapiens) (UniProt P34981); assay: qHTS assay to identify small molecule antagonists of the thyrotropin-releasing hormone receptor (TRHR) signaling pathway (AID 1346877; active means well fitted inhibition curve with a large enough effect in the repeat runs, not every such curve was filed as active; further: series mostly up to about 51 µM)
Method in brief: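 Following an 18 h incubation at 37 °C and a 2 h calcium dye load, TRHR-HEK293 cells were exposed to compound (5 min, room temperature) and challenged with TRH, 1 nM final.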

[14] = biological target: Thyrotropin-releasing hormone receptor (Homo sapiens) (UniProt P34981); assay: qHTS assay to identify small molecule agonists of the thyrotropin-releasing hormone receptor (TRHR) signaling pathway (AID 1346891; calls by dose curve;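 further: HEK293 cells expressing TRHR with calcium dye readout; series mostly up to about 58 µM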)
Method in brief: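 Overnight-plated (18 h, 37 °C, 5% CO2) TRHR-Hek293 cells; 2 h calcium dye at 37 °C; compound in DMSO; 3-min kinetic fluorescence read.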

[15] = biological target: Estrogen receptor beta (Homo sapiens) (UniProt Q92731); assay: qHTS assay to identify small molecule agonists of the estrogen receptor beta (ER-beta) signaling pathway (AID 1259377; active means well fitted activation curve with a large enough effect in the signal ratio in the repeat runs, not every such curve was filed as active; the % refers to the signal ratio)
Method in brief: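 Screening used GripTite ER-beta-UAS-bla cells held in 2% charcoal-stripped FBS medium. After overnight (16 hr) compound incubation at 37C, beta-lactamase activity was detected with a FRET substrate by fluorescence.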

[16] = biological target: Estrogen receptor beta (Homo sapiens) (UniProt Q92731); assay: qHTS assay to identify small molecule antagonists of the estrogen receptor beta (ER-beta) signaling pathway (AID 1259378; active means well fitted inhibition curve with a large enough effect in the signal ratio in the repeat runs, not every such curve was filed as active; the % refers to the signal ratio)
Method in brief: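 ER-beta-UAS-bla HEK293T cells in 2% charcoal-stripped FBS medium treated with compound plus 1nM final 17-beta-estradiol for 16 hr at 37C. Beta-lactamase reporter read by FRET substrate fluorescence after 2 hours at room temperature.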

[17] = qHTS assay to identify small molecule agonists of the androgen receptor (AR) signaling pathway in the presence of an antagonist - cell viability counter screen (AID 1259379);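 further: MDA-kb2 human breast cancer cells carrying an MMTV luciferase reporter; series mostly up to about 92 µM; nearly all actives have a fitted effect of over 25% in size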
Method in brief: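 Seed MDA-kb2 at 3,000 cells/well; incubate 5 hr, 37C, 0% CO2. Add nilutamide to 3.0uM final, then pin compounds at 15 concentrations. Incubate 16 hr. Add CellTiter-Fluor at 15 hr, read fluorescence after 1 hr.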

[18] = biological target: Estrogen receptor (Homo sapiens) (UniProt P03372); assay: qHTS assay to identify small molecule agonists of the estrogen receptor alpha (ER-alpha) signaling pathway in the presence of an antagonist (AID 1259383; calls by dose curve; further: top concentration of the series differs between compounds; nearly all actives have a fitted effect of over 15% in size)
Method in brief: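 Stably transfected VM7Luc4E2 reporter cells, kept 5 days in charcoal-stripped serum, received ICI-182,780 at 10.0nM final before compound addition. Following 22hr incubation at 37C and 5% CO2, luciferase signal was read by luminescence.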

[19] = qHTS assay to identify small molecule agonists of the TGF-beta/Smad signaling pathway - cell viability counter screen (AID 1346829); further: top concentration of the series differs between compounds; nearly all actives have a fitted effect of over 45% in size
Method in brief: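 Luminescence from CellTiter-Glo, read after a 30 min room-temperature incubation, gives cell viability of SBE-bla HEK 293T cells treated 5 hr with compounds at 37 C.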

[20] = biological target: Androgen receptor (Homo sapiens) (UniProt P10275); assay: qHTS assay to identify small molecule agonists of the androgen receptor (AR) signaling pathway in the presence of an antagonist (AID 1259381; calls by dose curve; further: potency means the concentration at half of the fitted maximal effect; nearly all actives have a fitted effect of over 15% in size)
Method in brief: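 Test compounds at 15 concentrations were incubated for 16hr with MDA-kb2 reporter cells in presence of 3.0uM nilutamide (final). Signal: ONE-Glo luciferase luminescence.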

Measured: Potency

Sequence of Estrogen receptor (Homo sapiens) (P03372 whole entry, looked up): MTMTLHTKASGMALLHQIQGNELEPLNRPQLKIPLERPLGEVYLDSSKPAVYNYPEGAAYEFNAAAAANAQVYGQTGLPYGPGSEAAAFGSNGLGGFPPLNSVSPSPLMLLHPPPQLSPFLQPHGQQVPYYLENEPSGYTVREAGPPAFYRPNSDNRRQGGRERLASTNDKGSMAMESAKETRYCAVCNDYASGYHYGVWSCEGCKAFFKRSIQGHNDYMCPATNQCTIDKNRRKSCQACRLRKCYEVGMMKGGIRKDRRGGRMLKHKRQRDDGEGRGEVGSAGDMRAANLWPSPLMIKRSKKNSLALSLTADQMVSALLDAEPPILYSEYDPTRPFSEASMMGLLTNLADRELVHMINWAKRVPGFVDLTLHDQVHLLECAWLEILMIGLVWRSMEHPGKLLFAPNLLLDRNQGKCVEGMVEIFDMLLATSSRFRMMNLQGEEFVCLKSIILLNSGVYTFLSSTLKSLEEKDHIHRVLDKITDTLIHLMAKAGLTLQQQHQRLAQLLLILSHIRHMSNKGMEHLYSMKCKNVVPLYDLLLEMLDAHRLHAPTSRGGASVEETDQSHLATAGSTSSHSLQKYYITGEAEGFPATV
Sequence of Estrogen receptor beta (Homo sapiens) (Q92731 whole entry, looked up): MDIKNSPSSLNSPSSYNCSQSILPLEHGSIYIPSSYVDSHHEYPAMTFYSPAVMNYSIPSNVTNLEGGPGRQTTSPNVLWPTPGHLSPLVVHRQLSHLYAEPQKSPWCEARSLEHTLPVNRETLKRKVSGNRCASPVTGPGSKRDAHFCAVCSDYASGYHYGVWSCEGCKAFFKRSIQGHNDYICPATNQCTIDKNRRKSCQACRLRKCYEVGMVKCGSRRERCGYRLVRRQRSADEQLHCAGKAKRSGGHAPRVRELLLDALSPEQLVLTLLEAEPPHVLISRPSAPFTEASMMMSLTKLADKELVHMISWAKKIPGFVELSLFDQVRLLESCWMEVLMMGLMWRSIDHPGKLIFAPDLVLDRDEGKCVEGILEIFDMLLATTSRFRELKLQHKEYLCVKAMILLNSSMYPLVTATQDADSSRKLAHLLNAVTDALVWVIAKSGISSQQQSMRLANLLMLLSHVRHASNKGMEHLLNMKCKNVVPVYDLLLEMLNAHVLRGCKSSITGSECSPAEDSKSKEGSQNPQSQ
Sequence of Thyrotropin-releasing hormone receptor (Homo sapiens) (P34981 whole entry, looked up): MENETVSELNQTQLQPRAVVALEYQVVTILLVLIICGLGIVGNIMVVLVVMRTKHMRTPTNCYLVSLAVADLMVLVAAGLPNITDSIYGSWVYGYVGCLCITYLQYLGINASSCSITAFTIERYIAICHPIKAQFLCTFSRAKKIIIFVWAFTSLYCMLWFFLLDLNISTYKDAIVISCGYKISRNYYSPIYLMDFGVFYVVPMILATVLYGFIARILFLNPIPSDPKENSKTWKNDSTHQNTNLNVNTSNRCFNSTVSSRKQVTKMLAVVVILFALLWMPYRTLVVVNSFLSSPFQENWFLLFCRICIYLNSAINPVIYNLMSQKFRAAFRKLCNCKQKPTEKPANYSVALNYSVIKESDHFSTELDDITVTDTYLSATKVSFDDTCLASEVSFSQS
Sequence of Thyrotropin receptor (Homo sapiens) (P16473 whole entry, looked up): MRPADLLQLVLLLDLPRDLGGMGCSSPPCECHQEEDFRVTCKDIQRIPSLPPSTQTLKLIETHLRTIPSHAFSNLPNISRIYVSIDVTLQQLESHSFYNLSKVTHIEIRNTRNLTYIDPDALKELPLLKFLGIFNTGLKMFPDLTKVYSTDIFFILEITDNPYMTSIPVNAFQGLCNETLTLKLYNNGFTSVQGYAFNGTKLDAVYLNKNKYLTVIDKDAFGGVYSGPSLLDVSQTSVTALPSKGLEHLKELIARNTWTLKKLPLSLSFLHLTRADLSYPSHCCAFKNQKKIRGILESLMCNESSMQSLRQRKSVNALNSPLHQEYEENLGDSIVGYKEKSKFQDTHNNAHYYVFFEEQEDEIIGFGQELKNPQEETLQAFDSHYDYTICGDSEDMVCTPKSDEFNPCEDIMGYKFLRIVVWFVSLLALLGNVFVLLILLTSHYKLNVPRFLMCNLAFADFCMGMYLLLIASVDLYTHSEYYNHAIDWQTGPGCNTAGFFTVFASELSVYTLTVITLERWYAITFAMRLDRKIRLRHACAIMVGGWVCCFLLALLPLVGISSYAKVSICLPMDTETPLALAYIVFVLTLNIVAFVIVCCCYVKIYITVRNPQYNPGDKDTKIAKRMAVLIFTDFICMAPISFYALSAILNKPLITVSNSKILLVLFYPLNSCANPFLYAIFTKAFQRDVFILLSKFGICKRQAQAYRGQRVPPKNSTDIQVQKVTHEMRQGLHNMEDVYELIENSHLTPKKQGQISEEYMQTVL
Sequence of Progesterone receptor (Homo sapiens) (P06401 whole entry, looked up): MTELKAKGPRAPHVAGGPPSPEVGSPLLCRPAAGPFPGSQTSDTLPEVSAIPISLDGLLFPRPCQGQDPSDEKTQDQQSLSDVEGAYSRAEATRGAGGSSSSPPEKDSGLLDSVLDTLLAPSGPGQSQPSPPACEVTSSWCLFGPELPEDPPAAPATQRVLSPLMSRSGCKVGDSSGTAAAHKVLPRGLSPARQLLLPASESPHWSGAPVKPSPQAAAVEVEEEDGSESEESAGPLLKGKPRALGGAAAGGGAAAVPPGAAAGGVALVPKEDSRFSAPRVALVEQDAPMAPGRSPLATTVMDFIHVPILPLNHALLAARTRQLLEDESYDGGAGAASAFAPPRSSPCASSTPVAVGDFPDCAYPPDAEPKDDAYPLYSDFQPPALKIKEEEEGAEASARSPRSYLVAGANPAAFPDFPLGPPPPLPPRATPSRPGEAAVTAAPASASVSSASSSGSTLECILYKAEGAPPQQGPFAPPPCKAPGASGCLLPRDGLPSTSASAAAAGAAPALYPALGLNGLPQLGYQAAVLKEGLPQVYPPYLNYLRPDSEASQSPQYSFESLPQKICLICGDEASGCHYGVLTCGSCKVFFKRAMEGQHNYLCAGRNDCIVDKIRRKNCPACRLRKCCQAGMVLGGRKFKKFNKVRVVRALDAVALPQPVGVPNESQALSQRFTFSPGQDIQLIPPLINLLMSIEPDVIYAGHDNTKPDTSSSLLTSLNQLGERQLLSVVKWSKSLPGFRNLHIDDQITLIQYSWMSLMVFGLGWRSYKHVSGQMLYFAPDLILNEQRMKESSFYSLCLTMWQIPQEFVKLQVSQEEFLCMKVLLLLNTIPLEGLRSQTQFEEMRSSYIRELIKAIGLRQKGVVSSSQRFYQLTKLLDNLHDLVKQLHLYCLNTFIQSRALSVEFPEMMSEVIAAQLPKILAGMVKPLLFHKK
Sequence of Androgen receptor (Homo sapiens) (P10275 whole entry, looked up): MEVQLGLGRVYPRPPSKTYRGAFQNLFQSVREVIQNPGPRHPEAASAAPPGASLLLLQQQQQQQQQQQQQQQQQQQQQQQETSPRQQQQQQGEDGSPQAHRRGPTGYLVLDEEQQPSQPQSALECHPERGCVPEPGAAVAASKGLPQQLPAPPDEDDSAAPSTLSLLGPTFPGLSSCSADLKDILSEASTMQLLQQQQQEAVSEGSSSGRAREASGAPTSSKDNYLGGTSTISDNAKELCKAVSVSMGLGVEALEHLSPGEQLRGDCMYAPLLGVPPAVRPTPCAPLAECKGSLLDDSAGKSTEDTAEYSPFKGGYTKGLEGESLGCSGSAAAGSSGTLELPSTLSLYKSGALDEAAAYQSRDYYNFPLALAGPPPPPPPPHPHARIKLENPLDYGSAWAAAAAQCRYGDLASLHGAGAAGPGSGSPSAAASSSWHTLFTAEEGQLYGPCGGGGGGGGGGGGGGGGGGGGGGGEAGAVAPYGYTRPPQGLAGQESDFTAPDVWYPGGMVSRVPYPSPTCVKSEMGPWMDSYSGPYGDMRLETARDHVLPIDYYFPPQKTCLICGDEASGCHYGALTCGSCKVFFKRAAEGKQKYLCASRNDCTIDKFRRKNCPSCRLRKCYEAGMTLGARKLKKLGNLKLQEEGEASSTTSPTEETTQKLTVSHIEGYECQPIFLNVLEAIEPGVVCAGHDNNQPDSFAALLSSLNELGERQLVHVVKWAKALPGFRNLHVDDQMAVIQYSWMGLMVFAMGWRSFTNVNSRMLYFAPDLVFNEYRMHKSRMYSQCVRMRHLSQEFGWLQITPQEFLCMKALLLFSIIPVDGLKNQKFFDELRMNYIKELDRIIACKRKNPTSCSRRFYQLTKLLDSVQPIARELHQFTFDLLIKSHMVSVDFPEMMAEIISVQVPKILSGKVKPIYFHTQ

COc1ccccc1OCC1CNC(=O)O1 (stereo not given)
not listed: [15] | [16] | [17] | [18] | [19] | [20]
inactive: all other assays above

O=C(CO)[C@@H](O)[C@H](O)[C@@H](O)CO
not listed: [1] | [20]
inactive: all other assays above

CCCCCCCCCCCCSC
not listed: [1] | [10] | [18] | [20]
inactive: all other assays above

CC1OC1C1CCC2(C)OC2C1 (stereo not given)
not listed: [1] | [8] | [20]
inactive: all other assays above

CC(CC=O)CC(C)(C)C (stereo not given)
not listed: [1] | [20]
inactive: all other assays above

C=CCOCC(O)CO (stereo not given)
not listed: [1] | [2] | [20]
inactive: all other assays above

COc1c(N2CCNC(C)C2)c(F)cc2c(=O)c(C(=O)O)cn(C3CC3)c12 (stereo not given)
not listed: [1] | [4] | [5] | [10] | [18] | [20]
inactive: all other assays above

CC(C)C(=O)OC(=O)C(C)C
not listed: [1] | [16] | [17] | [18] | [19] | [20]
inactive: all other assays above

CC(C)(C#N)Nc1nc(Cl)nc(NC2CC2)n1
not listed: [1] | [2] | [15] | [16] | [18] | [20]
inactive: all other assays above

CCCC(=O)O[C@]1(C(=O)CC)CC[C@H]2[C@@H]3CCC4=CC(=O)CC[C@]4(C)[C@H]3[C@@H](O)C[C@@]21C
active: [20] 13.3 nM | [7] 7.5 nM
not listed: [1] | [2] | [4] | [5] | [16]
inactive: all other assays above

Cc1ccccc1N=C(N)N=C(N)N
not listed: [1] | [10] | [15] | [16] | [18] | [20]
inactive: all other assays above

CCCn1cc[n+](C)c1C
inactive: [17] | [3] | [6] | [7] | [8] | [9] | [11] | [19] | [12]

CC1=CCC(O)(C(C)C)CC1 (stereo not given)
not listed: [1] | [8] | [10] | [15] | [20]
inactive: all other assays above
